Measured values taken from PubChem BioAssay AID623911 (Vanderbilt High Throughput Screening Facility, 2012).
The whole screen tested about 2,100 compounds, of which about 770 (37%) were called active. The list shows a part of the results. A number with no mark means an inactive call.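 How the source made its calls: active means by-eye trace score of 1 for enhancers or -1 for inhibitors, so actives lie on both sides (some results past the limit were not filed as active); inactive means score 0, or 3 fluorescent, or 4 baseline rise.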

target: G protein-activated inward rectifier potassium channel 2 (Homo sapiens) + G protein-activated inward rectifier potassium channel 1 (Homo sapiens) (UniProt P48051+P48549); assay: GIRK1/2 thallium flux modulators, retest, confirmation, cell-based, HEK293 rmGlu8/hGIRK1/2, FluoZin-2 (AID 623911); details: HEK293 rmGlu8/hGIRK1/2, thallium flux FluoZin-2; actives lie on both sides; glutamate co-added at its EC20 level
Sequence (P48051 whole entry, looked up): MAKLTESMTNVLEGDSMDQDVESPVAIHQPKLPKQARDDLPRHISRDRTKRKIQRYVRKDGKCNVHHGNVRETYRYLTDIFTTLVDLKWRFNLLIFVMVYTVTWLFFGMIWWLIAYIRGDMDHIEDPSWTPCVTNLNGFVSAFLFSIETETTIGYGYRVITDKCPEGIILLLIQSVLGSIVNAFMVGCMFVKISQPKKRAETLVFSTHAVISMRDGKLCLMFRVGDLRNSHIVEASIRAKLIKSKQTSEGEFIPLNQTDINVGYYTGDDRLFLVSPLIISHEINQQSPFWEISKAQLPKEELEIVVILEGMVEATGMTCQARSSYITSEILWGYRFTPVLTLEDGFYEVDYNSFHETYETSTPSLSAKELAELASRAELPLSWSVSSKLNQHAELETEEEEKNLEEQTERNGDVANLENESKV
Sequence (P48549 whole entry, looked up): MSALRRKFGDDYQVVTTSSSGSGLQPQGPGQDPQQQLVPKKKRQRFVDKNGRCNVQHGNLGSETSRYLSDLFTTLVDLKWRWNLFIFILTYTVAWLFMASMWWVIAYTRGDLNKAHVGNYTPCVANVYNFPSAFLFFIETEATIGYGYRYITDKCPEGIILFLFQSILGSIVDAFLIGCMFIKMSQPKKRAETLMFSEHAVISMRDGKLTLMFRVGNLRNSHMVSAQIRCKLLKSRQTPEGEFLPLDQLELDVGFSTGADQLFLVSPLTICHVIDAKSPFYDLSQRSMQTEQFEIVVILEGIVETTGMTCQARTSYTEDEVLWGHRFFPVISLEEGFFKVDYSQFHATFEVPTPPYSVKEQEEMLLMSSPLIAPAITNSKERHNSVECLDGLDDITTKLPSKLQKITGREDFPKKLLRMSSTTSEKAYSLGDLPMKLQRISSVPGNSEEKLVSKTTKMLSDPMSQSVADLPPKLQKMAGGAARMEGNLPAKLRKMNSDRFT

| Compound | manual score |
| --- | --- |
| COc1cccc(NC(=O)Cn2nnc(C(=O)Nc3ccccc3)c2N)c1 | 1 (active) |
| O=C(COc1ccc(Cl)cc1Cl)NNC(=S)Nc1ccc(F)cc1 | 0 |
| CCOC(=O)c1c(NC(=O)CSc2nnc(Cc3csc(N)n3)n2C)sc(C)c1C | -1 (active) |
| COc1ccc(-n2c(=S)[nH]c3ccccc32)cc1 | 0 |
| O=C(Nc1ccncc1)c1ccc2c(c1)C(=O)N(C1CCCCC1)C2=O | 0 |
| CCOC(=O)N1CCN(c2ccc3nnnn3n2)CC1 | 0 |
| Cc1cc(C)c2oc(-c3ccc(C)c(NC(=S)NC(=O)c4cccs4)c3)nc2c1 | 0 |
| COC(=O)[C@H](CC(C)C)NC(=O)Nc1ccc2c(c1)OCCO2 | 0 |
| CCOC(=O)c1c2n(c3c(NCc4ccccc4)ncnc13)CCCC2 | -1 (active) |
| CCOc1ccc(Nc2ncnc(N)n2)cc1 | 1.5 |
| Cc1c(C(=O)NC(=S)Nc2ccccc2N2CCCC2)cccc1[N+](=O)[O-] | 0 |
| CCn1c(SCc2ccc(Cl)cc2)nnc1-c1ccccc1 | 0 |
| C=CCOc1ccc(/C(O)=C2/C(=O)C(=O)N(CCCN3CCOCC3)C2c2ccccc2)cc1 (configuration not stated) | 0 |
| S=c1nn[nH]n1C12CC3CC(CC(C3)C1)C2 | 1 (active) |
| Cc1sc2c(c1C)CN(C1CC(C)(C)NC(C)(C)C1)CN2C(=O)c1ccco1 | -1 (active) |
| COC(=O)c1ccccc1NC(=O)Nc1cnccn1 | 0.5 |
| CCOc1ccc(-c2nc(-c3ccncc3)no2)cc1OCC | 0.5 |
| COc1ccc(Cl)cc1C(=O)CSc1nnnn1C1CCCC1 | 0 |
| CC(C)(C)c1ccc(C(=O)NC(=S)Nn2cnnc2)cc1 | 0 |
| CC(=O)c1c(C)[nH]c(C(=O)COc2cc(C)cc(C)c2)c1C | 0 |
| C/C(=N\NC(=O)c1csc(C)c1C)c1ccc(Cl)s1 | 0 |
| O=C(CSc1c[nH]c2ccccc12)NCc1ccc2c(c1)OCO2 | -0.5 |

| Compound | manual score |
| --- | --- |
| COC(=O)c1ccc(N2C(=O)CC(Sc3n[nH]c(C)n3)C2=O)cc1 (configuration not stated) | 0 |
| S=C(Nc1ccccc1Oc1ccccc1)Nc1cccc(Cl)c1Cl | 1 (active) |
| O=C(NC(=S)Nc1ccc(N2CCCCC2)cc1)c1cccs1 | 1 (active) |
| Cc1cccc(C)c1NC1=NC(=S)N(c2ccc(N(C)C)cc2)C1(C)C | 0 |
| CC1CC(C)CN(CCCn2c(=S)[nH]c3ccccc3c2=O)C1 (configuration not stated) | -0.5 |
| Cc1cc(NC(=O)Nc2ccccc2)n(-c2ccccc2)n1 | 1 (active) |
| C=CCNC(=O)C1CC(=O)N(c2ccc(OCC(=O)Nc3ccccc3)cc2)C1 (configuration not stated) | 0 |
| CC(C)NC(=S)NC(=O)c1ccc(Cl)cc1Cl | 1 (active) |
| N#CCCN(Cc1ccccc1)C(=S)NC(=O)c1ccccc1 | 1 (active) |
| NC(=O)c1noc(C(=O)N(CC(=O)NC2CCCC2)Cc2ccc3c(c2)OCO3)c1N | 0 |
| CC(C)NC(=S)N/N=C/c1cc(Br)ccc1O | 0 |
| Cc1ccccc1OCC(=O)NNC(=S)NC(=O)c1ccco1 | 1 (active) |
| CC(=O)c1cccc(NC(=S)NC(=O)c2cccc(C)c2)c1 | 0 |
| O=C(Nc1nc(=O)c2ccccc2s1)c1ccccc1 | 1 (active) |
| COc1ccc(-c2onc(C)c2-c2ccc(C(=O)OC(C)C)o2)c(O)c1 | 0 |
| Oc1cccc(Nc2nc(NCC3CCCO3)c3ccccc3n2)c1 (configuration not stated) | -1 (active) |
| CCOC(=O)Cc1csc(NC(=O)Nc2ccccc2)n1 | 1 (active) |
| CCCCCNC(=O)c1ccc2c(=O)[nH]c3c(C(=O)NCC4CCCO4)sc(=S)n3c2c1 (configuration not stated) | 0 |
| COC(=O)c1onc(C(=O)c2ccccc2)c1C(=O)OC | -1 (active) |
| Cc1cc(NC(=O)CSc2nc(C3CC3)nc3sc(C)c(C)c23)no1 | 1 (active) |
| CCC/C(=N/NC(=O)c1csc(C)c1C)c1ccc(Cl)s1 | 0 |
| COc1ccccc1/C=C/C(=O)NC(=S)N(C)C1CCCCC1 | 1 (active) |

| Compound | manual score |
| --- | --- |
| O=C(Nc1nnc(-c2ccccc2Cl)o1)c1nc2ccccc2s1 | 1 (active) |
| O=C(CN1CCCCC1)Nc1cccc(Oc2ccccc2)c1 | 0 |
| Cc1ccccc1C(=O)N/N=C/c1ccc([N+](=O)[O-])s1 | 0 |
| Cc1ccc(-n2[nH]c(C)c(C=Nc3cc(C)ccn3)c2=O)cc1 | 0 |
| S=C(NCCc1ccccc1)Nc1ccc(Cl)cc1Cl | -0.5 |
| Fc1ccc2nc(Nc3nc4c(F)cccc4s3)sc2c1 | 1 (active) |
| CCc1nc(SCC(=O)N2CC(=O)Nc3ccccc32)c2c(C)c(C)sc2n1 | 1 (active) |
| CC(/C=C\c1cccnc1)=C/C(=O)O | 0 |
| CCOCc1c(C(=O)OCC(=O)Nc2ccc(C)c(S(=O)(=O)N(C)C)c2)oc2ccccc12 | 1 (active) |
| CC(C)CNC(=S)NC(=O)c1ccc([N+](=O)[O-])cc1 | 1 (active) |
| COc1cc(/C=C2/C(=O)N=C(N)N2C)cc(OC)c1OC | 0 |
| COC(=O)C(CC(C)C)NC(=O)c1ccc([N+](=O)[O-])c(C)c1 (configuration not stated) | 0 |
| O=C(Nc1cccc(S(=O)(=O)c2cccc(NC(=O)C3CC3)c2)c1)C1CC1 | 0 |
| Cc1ccc(-c2n[nH]c(=S)n2/N=C/c2ccc(C)s2)cc1 | 0 |
| COC(=O)c1sc(NC(=S)NC(=O)c2ccccc2Cl)nc1C | 1 (active) |
| CCOC(=O)C1=C(CC)Nc2ccccc2N=C1NC(=O)c1ccc(S(=O)(=O)N(C)C)cc1 | 0 |
| CC(C)(C)OC(=O)COc1cc(O)c2c(=O)cc(-c3ccccc3)oc2c1 | 0 |
| CCOC(=O)c1c(NC(=O)CSc2nnc(-c3ccncc3)n2Cc2ccco2)sc(C(C)=O)c1C | -1 (active) |
| C=CCN(CC=C)C(=S)NC(=O)c1ccc([N+](=O)[O-])cc1 | 1 (active) |
| Cc1cccc(-n2ncc3c(NCCc4ccc(S(N)(=O)=O)cc4)ncnc32)c1 | 0 |
| O=C(CSc1cccc2cccc(Cl)c12)NCc1cccs1 | 0 |
| Cc1ccccc1NC(=S)NNC(=O)c1csc2c1CCC(C)C2 (configuration not stated) | 1 (active) |

| Compound | manual score |
| --- | --- |
| CC(=O)Nc1nnc(C)s1 | 0 |
| COc1ccccc1C(=O)NNC(=S)NC(=O)c1sc2ccccc2c1Cl | 0.5 |
| CCCn1c(NCc2ccc(N(C)C)cc2)nc2ccccc21 | -1 (active) |
| CCn1c(-c2cc(-c3cccc(OC)c3)nc3ccccc23)n[nH]c1=S | 0 |
| CC1=CC(=O)OC1Cc1ccncc1 (configuration not stated) | 0 |
| CN(C)c1nc2ccccc2c(N)c1-c1ccccc1 | -1 (active) |
| Cc1ccc(C2CC2C(=O)NNC(=S)Nc2ccc(Cl)cc2)cc1 (configuration not stated) | 0 |
| CCn1c2ccccc2c2cc(/C=N/n3cn[nH]c3=S)ccc21 | 0 |
| CCN(CC)CCN(CC)Cc1ccccc1Br | -1 (active) |
| Cc1cc(C)n(CC(=O)O)n1 | 0 |
| CN(C)CCNc1nc2c(c(=O)[nH]c(=O)n2C)n1CCCc1ccccc1 | 0 |
| C=CCn1c(=S)[nH]c2sc3c(c2c1=O)CCC3 | 1 (active) |
| CCOC(=O)c1cccc(NC(=O)CSc2nnc(-c3cccnc3)n2C)c1 | 0 |
| CC(=O)c1c(C(C)=O)c(C)n(-c2nc(-c3cccs3)c(C)s2)c1C | -1 (active) |
| Cc1cccc(NC(=S)N2CCC(C(=O)c3ccc(F)cc3)CC2)c1C | 0 |
| O=C(CCCc1nc(-c2ccc(Cl)cc2)no1)Nc1cccnc1 | 0 |
| CCCCOC(=S)NC(=O)c1sc2ccccc2c1Cl | 1 (active) |
| Cc1cccc2cc(/C=C3\N=C(c4ccccc4)OC3=O)c(N3CCOCC3)nc12 | 3 |
| COC(=O)c1ccccc1NC(=S)NC(=O)COc1ccccc1 | 1 (active) |
| O=S(=O)(Nc1ccc(S(=O)(=O)Nc2cccc3ccccc23)cc1)c1ccccc1 | 0 |
| Cc1[nH]n(-c2ccc(F)cc2)c(=O)c1/C=N/c1sc2c(c1C#N)CCCC2 | 3 |
| COc1ccc(OC)c(NC(=O)C2CC(=O)N(c3ccc(Br)cc3)C2)c1 (configuration not stated) | 0 |

| Compound | manual score |
| --- | --- |
| CCOC(=O)N1CCC(NC(=O)c2cnn3c2NC(c2ccco2)CC3C(F)(F)F)CC1 (configuration not stated) | 0 |
| O=C(c1ccccc1Oc1ccccc1)N1CCN(c2ccccc2)CC1 | -1 (active) |
| O=C(CCSCc1cccc(Cl)c1)NCCc1ccc(Cl)cc1 | 1 (active) |
| O=C(NC(=S)Nc1ccc2c(c1)OCO2)c1ccccc1 | 0 |
| Cc1ccc(-c2[nH]n3c(=O)c4c(nc3c2C)CCCC4)cc1 | 0 |
| O=C(Nc1nc2ccccc2s1)c1cc(-c2ccccc2)nn1-c1ccccc1 | 0 |
| Cc1sc2nc(C(C)C)nc(SCC(=O)NCc3ccco3)c2c1C | 1 (active) |
| CC(C)(C)c1nn(-c2ccccc2)c2[nH]c(=O)c(CNCc3ccc4c(c3)OCO4)cc12 | 0 |
| CC(=O)c1ccc(OC(=O)N(c2ccccc2)c2ccccc2)cc1 | 0 |
| N#CC1=C(N)SC(N)=C(C#N)C1CCc1ccccc1 | 0 |
| O=C(c1cccc(F)c1)N1CCN(Cc2ccco2)CC1 | 0 |
| Cc1cccc(N=C2NC(=O)/C(=C/C=C/c3ccco3)S2)c1C | 1 (active) |
| C=CCNCc1cccn1-c1sc2c(c1C#N)CCCC2 | -1 (active) |
| CCOC(=O)N1CCN(C(=O)CSc2ncnc3ccccc23)CC1 | 0 |
| Cc1cc(NC(=O)c2ccccc2Oc2ccccc2)no1 | 0 |
| Nn1c(SC/C=C/c2ccccc2)nnc1-c1ccccn1 | 0 |
| O=C(NC(=S)NCC1COc2ccccc2O1)c1ccccc1 (configuration not stated) | 0 |
| O=C(NC(=S)Nc1nc2c(s1)CCCC2)c1ccc(C(=O)c2ccccc2)cc1 | 0 |
| CCN(C#N)c1nc(NC(C)C)nc(NC(C)C)n1 | 0 |
